From the OligoGym collection

What follows are sequences tested against CYP4A22 (assay: pooled miR-30 sensor sort-seq; sequence = guide strand). Settings: shRNA.
Note: reference of the scale not given here.

Row | Sequence | sensor-assay potency score (higher = more potent)
1 | ATTTCAACACAAGTCGTGCCAT | -0.11
2 | TTGGATCACTTGGTCTGTGTGC | -0.603
3 | TGAGCTCTCTTCCAATGCCTGG | -1.4
4 | TAGAGGATCCAGGAGATCCCAC | -1.33
5 | TTCATGGCAAATTGTTTCCCGA | -0.959
6 | TAGGATCCATGGGATTTCGGGT | -1.1
7 | TTGGGAATGTCTTCACCCGTTC | -0.893
8 | TCAGTTGGATCACTTGGTCTGT | -0.279
9 | AAACATGAACGTGTCCACCTCA | -0.12
10 | TTGTAGCTCCTGGTCGTGTTGG | -0.703
11 | TTGGGTTGTGGTGAAGGCCATA | -1
12 | TTGTCTGACAAGATGCTCCCAT | 0.46

Each sequence was assayed against CYP4V2 in the same assay as above. Settings: shRNA.

Row | Sequence | sensor-assay potency score (higher = more potent)
13 | TTCTTCAGGTCTTCTACTGTAG | -0.329
14 | TTCAACTTGATCCAGATGCCAT | -0.613
15 | TTCTTCTCGAATATCTTCATGA | -0.54
16 | TCATTCTATAAACTGCACGGAC | -0.644
17 | TAACACATTCCAGATACCGAAG | -1.38
18 | ATATCTTCATGACTTAGCCTGT | -0.479
19 | TCAACTGTCCTTCTAGACCAAG | -1.36
20 | TTCTAGACCAAGCTCTTCTCTT | -0.575
21 | TTTTGACCTATACAGTTCCTGG | -1.19
22 | TTCTGGTTGGATTCTATCCAAA | -1.62
23 | TTAGAACTCTGTAACCTGCCAC | 0.681

These sequences were tested against CYSLTR1 in the same assay as above. Settings: shRNA.

Row | Sequence | sensor-assay potency score (higher = more potent)
24 | TTGACATACAAAGCATAGGTGC | -0.753
25 | TTAGTTTGATTGTCTTGTGGGG | 0.0611
26 | TTTTAGTTTGATTGTCTTGTGG | -0.438
27 | TAAATTAATCATGTATACTTGG | -0.15
28 | TAGAGGTTGACATACAAAGCAT | -0.639
29 | TGACACATAATGCAAGACCAAA | -1.62
30 | ATACCTACACACACAAACCTGG | -0.207
31 | TTTCTGAATGTAGACAGCCTTT | -1.15
32 | TTTAGTTTGATTGTCTTGTGGG | 0.715
33 | TTTGTGAACATAATAGACCACA | -0.314
34 | TAGAAATGGAGAACTGGTCAAA | -0.616

These sequences were tested against CYTH1 in the same assay as above. Settings: shRNA.

Row | Sequence | sensor-assay potency score (higher = more potent)
35 | TAACTTGGTCTTTATTGTCGGG | -0.54
36 | TTGTCAGTCAGAATGAACCAGC | -0.752
37 | TATTGCACTGACAATATCGCTG | -0.0444
38 | TAGGAAACACTTGAGAACCAGG | -0.778
39 | TTGCACTGACAATATCGCTGGG | 0.116
40 | TTTCATTAGCTACTTCTGCTAT | -0.232
